# Assay outcomes as filed in PubChem BioAssay.
# ATXN viability = Viability Counterscreen for Primary qHTS for Inhibitors of ATXN expression | S2 cells (HEK-293 line with an ATXN2-luciferase reporter) viability, CellTiter-Fluor protease fluorescence, 24 h | Potency, µM (doses to about 56.7 µM), actives largely listed as cytotoxic | hit rate 0.49% among 400,000 | AID 651635, 2014; further: nearly all actives have a fitted effect of over 40% in size
# HT1080 IDH1KD tx = qHTS for induction of synthetic lethality in tumor cells producing 2HG: qHTS for the HT-1080-IDH1KD cell line; hit rate 2% among 360,000; HT-1080 IDH1 knockdown viability, ATP luminescence, 48 h; Potency, µM (titrated, usually from 46.1 µM), inactives show at the top dose activity, negative = toxicity, usual class: cytotoxic; AID 686971, 2013;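 further: 0% = DMSO wells and -100% = cell-free medium wells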
#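 In this qHTS, HT-1080 cells depleted of IDH1 are exposed for 48 h at 37 °C to compound titrations. Toxicity is scored from CellTiter-Glo luminescence, with DMSO as full viability and medium alone as none.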
# KB-3-1 tox = qHTS assay for MDR1-selective chemotherapeutics: Primary screen using the parental adenocarcinoma cell KB-3-1; KB-3-1 viability, CellTiter-Glo ATP luminescence, 72 h; Potency, µM (doses to about 46.1 µM), most hits filed as cytotoxic; hit rate 1.4% among 400,000; AID 1347075, 2019; further: on the % scale 0 is the no-effect control and ±100 the full control effect; nearly all actives have a fitted effect of over 60% in size
#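 72 h, 37 °C compound treatment of KB-3-1 parental cells; CellTiter-Glo added, 10 min, luminescence read. Data corrected against DMSO-only plates and normalized before curve fitting.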
# HT1080-NT tox = qHTS for induction of synthetic lethality in tumor cells producing 2HG: qHTS for the HT-1080-NT fibrosarcoma cell line; Potency, µM (series often up to 46.1 µM), for inactives: at the highest dose activity, negative = less viability, usual class: cytotoxic; AID 686970, 2013; hit rate 1.6% among 360,000; HT-1080-NT fibrosarcoma viability, CellTiter-Glo ATP luminescence, 48 h;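 further: NT is the 2HG producing partner of a matched IDH1 knockdown line; 0% = DMSO-treated cells and -100% = media-only wells without cells; nearly all actives have a fitted effect of over 55% in size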
#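 Fibrosarcoma NT cells, 750 per well in 5% FBS RPMI, were exposed to compound for 48 hours. Viability: CellTiter-Glo luminescence.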
# KB-V1 MDR tox = qHTS assay for MDR1-selective chemotherapeutics: Primary screen using the drug-selected MDR subline cells KB-V1; Potency, µM (series often up to 46.1 µM), most hits filed as cytotoxic; KB-V1 MDR cells viability, CellTiter-Glo, 72 h; AID 1347076, 2019; hit rate 3.4% among 400,000; further: on the % scale 0 is the no-effect control and ±100 the full control effect; nearly all actives have a fitted effect of over 60% in size
#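 qHTS viability screen in drug-selected KB-V1 MDR cells: 72 h compound treatment at 37 degrees C, ATP luminescence end point.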
# ATXN2 expr inh = Primary qHTS for Inhibitors of ATXN expression; AID 1745845, 2022; Potency, µM (titrated, usually from 57 µM), inactives show at the highest dose activity change, negative = inhibition, usual class: inhibitors; HEK-293 ATXN2-luciferase reporter, luminescence, 24 h; hit rate 0.72% among 360,000; further: on the % scale 0 is the no-effect control and ±100 the full control effect; nearly all actives have a fitted effect of over 55% in size
#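 ATXN2-luciferase reporter cells (luciferase flanked by upstream and downstream ATXN2 gene portions) were treated 24 h at 37 °C with compounds at up to 57 uM. SteadyGlo luminescence gave expression; GF-AFC fluorescence gave viability.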
# * = called active by the depositor; i = inactive; ? = inconclusive; . = no result shown; ! = not confirmed by another sample; [ ] = remark or other dose. Hits are enriched below; roughly 6.2% of the tested compounds scored in any of these assays. The call rests on the fitted dose curve; in most records, active means well fitted curve in the direction sought with a large enough effect; inconclusive means small, poorly fitted or top-dose-only effect, or another doubt; inactive means no such curve, though single readings can be large; an effect the other way counts as inactive or inconclusive. Potency means the concentration at half of the fitted maximal effect.
SMILES,ATXN viability,HT1080 IDH1KD tx,KB-3-1 tox,HT1080-NT tox,KB-V1 MDR tox,ATXN2 expr inh
Cc1nn(-c2ccccc2)c(N)c1N=Nc1cccc(S(=O)(=O)N2CCOCC2)c1,?,?,?,?,4.11µM*,-13.4%
COCCn1c(SCC(=O)Nc2sc(C)c(C)c2C#N)nnc1-c1ccc(OC)cc1,i,18.5%,i,5.5%,9.2µM*,-6.4%
O=C(CSc1nc2ccccc2s1)Nc1cc(S(=O)(=O)N2CCOCC2)ccc1Cl,i,7.6%,i,1.9%,18.4µM*,-0.7%
CC1CC(C)CN(S(=O)(=O)c2ccc(C(=O)Nc3nnc(-c4cccs4)o3)cc2)C1 (stereo not given),?,?,?,14.1µM*,12.6µM*,?
CCCN(CCC)c1nc(NC2CCN(C(=O)OCC)CC2)nc(OC)n1,?,?,?,?,16.4µM*,-22.0%
COc1cccc(C(=O)N/N=C(/c2ccccc2)c2ccccn2)c1,10µM*,0.891µM*,?,?,i,3.98µM*
CCOC(=O)c1cccc(NC(=O)CN(c2ccc(OC)cc2)S(=O)(=O)c2c(C)noc2C)c1,i,1.8%,i,0.8%,9.2µM*,1.2%
COc1ccccc1NC(=O)C12CC3CC(C1)CC(c1ccc(C)cc1)(C3)C2,i,-1.1%,i,-11.8%,16.4µM*,4.2%
O=C(NC1CC1)[C@@H]1C[C@H](Sc2nc3ccccc3[nH]2)CN1CC1CCCCC1,i,.,.,.,.,.
COCC(=O)Nc1cc(C(=O)N2CCSCC2)cc2nc(-c3ccccc3)n(C)c12,i,.,.,.,.,.
O=C(N/N=C\c1ccc([N+](=O)[O-])o1)c1cncc(Br)c1,?,16.4µM*,?,20.6µM*,?,-17.6%
Cc1ccc(NS(=O)(=O)c2ccc(NC(=O)N3CCCC3)cc2)cc1C,i,.,i,.,i,0.9%
COc1ccc(NC(=O)C2CC(c3cc(OC)c(OC)c(OC)c3)=NO2)cc1OC (stereo not given),i,-14.1%,i,3.6%,13µM*,1.8%
CC1(C)CCC(=O)N2CC[C@H]3C[C@H](OC(=O)Nc4ccccc4)C[C@@H]1[C@H]32,i,-2.6%,i,1.4%,18.4µM*!,46.8%
COc1ccc(-c2nc3c4ccccc4n(CC(=O)Nc4cc(F)ccc4F)c(=O)n3n2)cc1,i,.,i,.,i,1.3%
Fc1cccc(CCN2CCNC[C@@H]2c2ccccc2)c1,i,-4.0%,i,-11.2%,?,-4.3%
CC(=O)N1CCc2cc(Br)cc(S(=O)(=O)CCC(=O)N3CCN(c4cccc(C)c4C)CC3)c21,?,.,i,.,i,-34.8%
O=C(O)CSc1cc(NS(=O)(=O)c2ccc(Cl)cc2)c2ccccc2c1O,i,25.9µM*,?,?,?,?
CCN(C(=O)c1cc2c(Cl)nc3ccc(C)cc3c2s1)c1cc(OC)ccc1OC,.,.,i,.,i,.
O=C(NC(c1ccc(Cl)cc1)c1cccnc1)C1CCN(CCOc2ccc(Cl)cc2Cl)CC1 (stereo not given),.,18.4µM*,i,18.4µM*,i,?
O=C(NCCCN1CCN(c2ccc(F)cc2)CC1)NC12CC3CC(CC(C3)C1)C2,i,14.6µM*,i,16.4µM*,i,?
CCOC(=O)CSc1nc2ccccc2n1CC(=O)N1CCN(c2ccccc2)CC1,i,-11.4%,i,7.3%,7.31µM*,-1.9%
COc1ccc2c(c1)CCC1C2=NN(/C(C)=C\C(C)=O)C1c1ccc(F)cc1 (stereo not given),i,-0.8%,i,0.0%,i,.
COc1ccc(OC)c(-c2csc(NC(=O)Cn3[nH]c(=O)c4ccccc4c3=O)n2)c1,?,20.6µM*,i,?,i,-38.2%
CSc1nnc(CCNC(=O)c2ccc(-c3cccc(F)c3)cc2)n1-c1ccc(F)cc1,i,.,.,.,.,.
CN(Cc1cnc2ccccn12)C(=O)c1cc(NC(=O)c2ccccc2)cc2ncn(C3CCCC3)c12,i,.,.,.,.,.
